Out of some 5,500 compounds screened, about 2,000 (36%) were called active. About 18% were inconclusive and are not listed. Cut-off read from the data, not from the text of the source: active = normalized growth mostly below about 0.91 (no sharp cut-off); inconclusive = no clear call, values can overlap the other calls; inactive = mostly above about 0.92. The list shows a part of the results.
Assay: chemical genetic growth profiling, strain panel (AID 1159580);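 note: tested at 20 µM; growth read once vehicle control cultures reached saturation at 30 °C; 1 = growth at the plate median or of vehicle wells; lower values mean less growth of the strain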
Details: growth OD

Measured: normalized growth

C#CCCCCCCCCCCCC(O)CC(O)COC(C)=O (stereo unspecified)
inactive: S. cerevisiae deletion strains, locus YKL068W, active compounds read low 0.985 | S. cerevisiae deletion strains, locus YKL085W, strain MDH1 (second series), active compounds read low 0.964 | S. cerevisiae deletion strains, locus YKL085W, strain MDH1, active compounds read low 0.964 | S. cerevisiae deletion strains, locus YKL190W, strain CNB1, active compounds read low 0.986 | S. cerevisiae deletion strains, locus YKR091W, strain srl3, active compounds read low 0.996 | S. cerevisiae deletion strains, locus YLL001W, strain dnm1, active compounds read low 0.913 | S. cerevisiae deletion strains, locus YLR039C, strain RIC1, active compounds read low 0.976 | S. cerevisiae deletion strains, locus YLR058C, strain SHM2, active compounds read low 0.965 | S. cerevisiae deletion strains, locus YLR102C, strain apc9, active compounds read low 0.968 | S. cerevisiae deletion strains, locus YLR113W, strain HOG1, active compounds read low 0.94 | S. cerevisiae deletion strains, locus YLR262C, strain YPT6, active compounds read low 0.962 | S. cerevisiae deletion strains, locus YLR268W, strain sec22, active compounds read low 0.927 | S. cerevisiae deletion strains, locus YLR330W, strain CHS5, active compounds read low 0.981 | S. cerevisiae deletion strains, locus YLR342W, strain FKS1 (second series), active compounds read low 0.856 | S. cerevisiae deletion strains, locus YLR357W, strain rsc2, active compounds read low 0.958 | S. cerevisiae deletion strains, locus YLR370C, strain arc18, active compounds read low 0.994 | S. cerevisiae deletion strains, locus YLR371W, strain rom2, active compounds read low 0.958 | S. cerevisiae deletion strains, locus YLR384C, strain iki3, active compounds read low 0.967 | S. cerevisiae deletion strains, locus YLR418C, strain cdc73, active compounds read low 0.861 | S. cerevisiae deletion strains, locus YML016C, strain PPZ1, active compounds read low 0.978 | S. cerevisiae deletion strains, locus YML124C, strain tub3, active compounds read low 0.972 | S. cerevisiae deletion strains, locus YMR078C, strain ctf18, active compounds read low 0.954 | S. cerevisiae deletion strains, locus YMR125W, strain sto1, active compounds read low 0.908 | S. cerevisiae deletion strains, locus YMR231W, strain pep5, active compounds read low 1.01 | S. cerevisiae deletion strains, locus YMR263W, strain SAP30, active compounds read low 0.966 | S. cerevisiae deletion strains, locus YMR307W, strain GAS1, active compounds read low 0.885 | S. cerevisiae deletion strains, locus YNL067W, strain RPL9B, active compounds read low 0.928 | S. cerevisiae deletion strains, locus YNL128W, strain TEP1, active compounds read low 0.961 | S. cerevisiae deletion strains, locus YNL153C, strain GIM3, active compounds read low 0.994 | S. cerevisiae deletion strains, locus YNL183C, strain NPR1, active compounds read low 0.954 | S. cerevisiae deletion strains, locus YNL233W, strain BNI4, active compounds read low 0.906 | S. cerevisiae deletion strains, locus YNL250W, strain rad50, active compounds read low 0.946 | S. cerevisiae deletion strains, locus YNL271C, strain bni1, active compounds read low 0.942 | S. cerevisiae deletion strains, locus YNL322C, strain KRE1, active compounds read low 0.98 | S. cerevisiae deletion strains, locus YNR049C, strain mso1, active compounds read low 1.01 | S. cerevisiae deletion strains, locus YOL006C, strain TOP1, active compounds read low 0.85 | S. cerevisiae deletion strains, locus YOL012C, strain htz1 1.07 | S. cerevisiae deletion strains, locus YOL147C, strain pex11, active compounds read low 0.953 | S. cerevisiae deletion strains, locus YOR061W, strain CKA2, active compounds read low 0.893 | S. cerevisiae deletion strains, locus YOR069W, strain VPS5, active compounds read low 0.992 | S. cerevisiae deletion strains, locus YOR080W, strain dia2, active compounds read low 0.952 | S. cerevisiae deletion strains, locus YOR136W, strain idh2, active compounds read low 0.934 | S. cerevisiae deletion strains, locus YOR144C, strain elg1, active compounds read low 0.973 | S. cerevisiae deletion strains, locus YOR231W, strain MKK1, active compounds read low 1.01 | S. cerevisiae deletion strains, locus YOR290C, strain snf2, active compounds read low 0.899 | S. cerevisiae deletion strains, locus YOR316C, strain cot1, active compounds read low 0.969 | S. cerevisiae deletion strains, locus YPL055C, strain LGE1, active compounds read low 0.904 | S. cerevisiae deletion strains, locus YPL241C, strain CIN2, active compounds read low 0.983 | S. cerevisiae deletion strains, locus YPL256C, strain CLN2, active compounds read low 0.981 | S. cerevisiae deletion strains, locus YPR119W, strain clb2, active compounds read low 0.97 | S. cerevisiae deletion strains, locus YPR141C, strain kar3, active compounds read low 0.979 | S. cerevisiae deletion strains, locus YPR163C, strain tif3, active compounds read low 0.961 | S. cerevisiae deletion strains, locus YPR167C, strain met16, active compounds read low 0.969 | S. cerevisiae deletion strains, strain wtn01, active compounds read low 0.928 | S. cerevisiae strains, strain wild type, active compounds read low 0.97
active: S. cerevisiae deletion strains, locus YKL009W, strain mrt4, active compounds read low 0.8 | S. cerevisiae deletion strains, locus YKL160W, strain elf1, active compounds read low 0.864 | S. cerevisiae deletion strains, locus YKR001C, strain vps1, active compounds read low 0.871 | S. cerevisiae deletion strains, locus YKR026C, strain gcn3, active compounds read low 0.843 | S. cerevisiae deletion strains, locus YLL026W, active compounds read low 0.344 | S. cerevisiae deletion strains, locus YLL041C, strain sdh2, active compounds read low 0.542 | S. cerevisiae deletion strains, locus YLR027C, strain aat2, active compounds read low 0.478 | S. cerevisiae deletion strains, locus YLR221C, strain rsa3, active compounds read low 0.305 | S. cerevisiae deletion strains, locus YLR258W, strain gsy2, active compounds read low 0.493 | S. cerevisiae deletion strains, locus YLR262C, strain YPT6 (second series), active compounds read low 0.726 | S. cerevisiae deletion strains, locus YLR320W, strain mms22, active compounds read low 0.647 | S. cerevisiae deletion strains, locus YLR342W, strain FKS1, active compounds read low 0.647 | S. cerevisiae deletion strains, locus YML032C, strain rad52, active compounds read low 0.868 | S. cerevisiae deletion strains, locus YML120C, strain ndi1, active compounds read low 0.171 | S. cerevisiae deletion strains, locus YMR058W, strain fet3, active compounds read low 0.749 | S. cerevisiae deletion strains, locus YMR129W, active compounds read low 0.316 | S. cerevisiae deletion strains, locus YMR205C, strain PFK2, active compounds read low 0.507 | S. cerevisiae deletion strains, locus YMR223W, strain ubp8, active compounds read low 0.889 | S. cerevisiae deletion strains, locus YNL071W, strain lat1, active compounds read low 0.208 | S. cerevisiae deletion strains, locus YNL209W, strain ssb2, active compounds read low 0.886 | S. cerevisiae deletion strains, locus YNL248C, strain rpa49, active compounds read low 0.84 | S. cerevisiae deletion strains, locus YNL298W, strain CLA4, active compounds read low 0.786 | S. cerevisiae deletion strains, locus YNL307C, strain MCK1, active compounds read low 0.744 | S. cerevisiae deletion strains, locus YNL322C, strain KRE1 (second series), active compounds read low 0.633 | S. cerevisiae deletion strains, locus YNR052C, strain pop2, active compounds read low 0.896 | S. cerevisiae deletion strains, locus YOR001W, strain rrp6, active compounds read low 0.397 | S. cerevisiae deletion strains, locus YOR070C, strain gyp1, active compounds read low 0.878 | S. cerevisiae deletion strains, locus YOR083W, strain WHI5, active compounds read low 0.866 | S. cerevisiae deletion strains, locus YOR106W, strain vam3, active compounds read low 0.442 | S. cerevisiae deletion strains, locus YOR184W, strain ser1, active compounds read low 0.774 | S. cerevisiae deletion strains, locus YOR265W, strain rbl2, active compounds read low 0.926 | S. cerevisiae deletion strains, locus YOR270C, strain vph1, active compounds read low 0.506 | S. cerevisiae deletion strains, locus YPL051W, strain arl3, active compounds read low 0.831 | S. cerevisiae deletion strains, locus YPL078C, strain atp4, active compounds read low 0.829 | S. cerevisiae deletion strains, locus YPL106C, strain sse1, active compounds read low 0.58 | S. cerevisiae deletion strains, locus YPL240C, strain hsp82, active compounds read low 0.342

Reference: PubChem BioAssay AID1159580 (chemical genetic matrix, 2015)
